Shown are actives, neighbours in structure and some others; about 2.9% of the full set was active somewhere.
ClpP mod: qHTS Assay for Activators of ClpP; ATP-dependent Clp protease proteolytic subunit (Bacillus subtilis (strain 168)), P80244; purified B. subtilis ClpP, FRET peptide cleavage, 20 min; Potency, µM (doses to about 57.5 µM), for inactives: top-dose activity change, negative = active; 340,000 compounds, 1.9% hits; active = well fitted falling curve with a large enough effect; inconclusive = small, poorly fitted or top-dose-only effect; inactive = no such curve, though single readings can be large or run the other way; note: potency is the fitted concentration of half-maximal effect; the source files actives as falling curves though it sought activators and does not explain the sign; nearly all actives have a fitted effect of over 65% in size
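Buffer: 100 mM Tris/HCl pH8, 100 mM KCl, 0.05% low protease BSA, 2.5% glycerol, 0.01% Tween-20. ClpP 10 microg/mL final; 20 min RT; delta FRET normalized to ADEP and DMSO controls.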
LDHA inh: inhibitors of human lactate dehydrogenase A | purified LDHA, NADH/diaphorase-resazurin fluorescence; stronger effect = lower value | activity change, % (values are at about 110 or 230 µM) | 480,000 compounds, 0.15% hits; in the data active = activity change below about -30%; inconclusive = mostly about -25% to -30%;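 note: plate controls were DMSO wells for no effect and wells without enzyme for full effect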
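LDH5 2 nM; NADH 0.06 mM, pyruvate 0.2 mM; 200 mM Tris pH 7.4, EDTA, Tween-20; 5 min RT. Detection: diaphorase 0.133 mg/mL + resazurin 37 µM, fluorescence ex540/em590 at 0 and 20 min; normalized to enzyme-free and DMSO wells.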
GLP1R inv ag: GLP-1 receptor (human) inverse agonism; Potency, µM (highest dose often 38.3 µM), without a hit: at the top dose activity change, negative = inhibition, most hits filed as inhibitors; AID 624417; HEK293 GLP-1R CRE-luciferase, luminescence, 24 h; GLP-1R form is constitutively active; 410,000 compounds, 1.6% hits; P43220; note: potency is the fitted concentration of half-maximal effect; % is set by controls: 0 for no effect and ±100 for the full control effect; nearly all actives have a fitted effect of over 55% in size
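Assay principle: reduced luminescence from a cAMP-responsive reporter in HEK293 cells co-expressing a constitutively active GLP-1R. Conditions: 24 hr compound incubation, 37 deg C, 5% CO2.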
p53 reactivator: mutant p53 re-activation in reporter cells | Potency, µM (doses to about 92.2 µM), inactives show at the highest dose activity change, positive = activation, usual class: activators | H1299 p53-A138V BP100-luciferase reporter, luminescence, 24 h | 320,000 compounds, 0.063% hits; note: potency is the fitted concentration of half-maximal effect; % of control where 0% means no effect; nearly all actives have a fitted effect of over 45% in size
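H1299 (p53-null), stable ts p53-A138V + BP100-Luc; 1000 cells/well, Opti-MEM/10% FBS; cpd 4 pt, 1:5; 24 h, 37 deg C, 5% CO2; detection reagent 10 min RT; luminescence.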
GLP-1R agonist: GLP-1 receptor (human) agonism. Potency, µM (top dose mostly 45.6 µM), for inactives: at the highest dose activation, actives largely listed as activators. 380,000 compounds, 0.007% hits. P43220. HEK293 GLP-1R CRE-luciferase, luminescence, 4-6 h; cells express a hypersensitive GLP-1R form. AID 624172; note: potency is the fitted concentration of half-maximal effect; % of control where 0% means no effect
HEK293 tox: cytotoxic in the GLP-1 receptor inverse agonist counter-screen; HEK293 cAMP-luciferase reporter cells, luminescence, 24 h; Potency, µM (highest dose often 38.3 µM), without a hit: top-dose activity change, negative = inhibition, hits mostly inhibitors; 410,000 compounds, 0.13% hits;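 note: loss of luciferase light is scored as toxicity; potency is the fitted concentration of half-maximal effect; % is set by controls: 0 for no effect and ±100 for the full control effect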
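Here, cytotoxicity is scored as loss of luminescence. The MLSMR collection was tested on cells seeded in medium containing 10% Nu serum, with a 24 hr compound exposure preceded by 12 hours of culture.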
An asterisk follows results filed as active; u = inconclusive; x = no result shown. Unless noted, calls come from the whole dose curve; as a rule, active = well fitted curve in the direction sought with a large enough effect; inconclusive = small, poorly fitted or top-dose-only effect, or another doubt; inactive = no such curve, though single readings can be large; an effect the other way counts as inactive or inconclusive.

SMILES | ClpP mod | LDHA inh | GLP1R inv ag | p53 reactivator | GLP-1R agonist | HEK293 tox
Cc1nn(C)c(C(=O)NNC(=S)NCC(C)C)c1Cl | 8.9µM* | -4 | -2% | -2% | -1% | -9%
CN(C(=O)CSC1=Nc2ccccc2C2=NC(c3ccccc3)C(=O)N12)C1CCCCC1 (configuration not stated) | 25µM* | -9 | 125% | 6% | 5% | u
Cc1cccc(C)c1OC(=O)CCN1C(=O)C2C3C=CC(C4CC34)C2C1=O (configuration not stated) | x | -1 | 7.1µM* | -2% | 2% | 4%
CCCC(C(=O)NCC1CCCO1)N(Cc1ccco1)C(=O)CNS(=O)(=O)c1ccccc1 (configuration not stated) | 25µM* | -5 | 10% | -3% | 8% | 1%
N#CC(C(=O)NC1CCCCC1)=C1CCCCCC1 | 16µM* | 1 | 1% | 3% | 2% | -2%
N#CC(C#N)=C(Nc1ccc(F)cc1)SCc1cccc(Br)c1 | -26% | -3 | 2µM* | 7% | -8% | 9%
Cc1cc(N2CCCCC2C)nc(-c2ccccc2O)n1 (configuration not stated) | x | 2 | 11µM* | 9% | 22% | -1%
NNC(=O)Nc1cccc(C(F)(F)F)c1 | 0% | 0 | 10% | -1% | 0% | 1%
O=C(NCCN1CCOCC1)c1ccc(Cl)c(S(=O)(=O)N2CCCCC2)c1 | -3% | -6 | -6% | -14% | 3% | 6%
CCOC(=O)C1CCN(c2ncnc3c2cnn3-c2ccccc2)CC1 | -2% | -8 | 8% | -1% | -7% | 4%
COc1ccc(NC(=O)CN(C)C(=O)c2cn(-c3ccccc3)nc2-c2cccs2)cc1 | -18% | -5 | 11µM* | -1% | -1% | -4%
COc1cc(C)c(CNc2ccc(OC)c(OC)c2)cc1C | x | x | x | 2% | x | x
O=C(c1ccc(Br)c(S(=O)(=O)N2CCCCC2)c1)N1CCCCC1 | 22µM* | -3 | -29% | 1% | 2% | 9%
Cn1c2ccccc2c2ncn(Cc3ccc(F)cc3)c(=O)c21 | x | -4 | 9% | -3% | 11% | -2%
Cc1cc(Br)ccc1NC(=O)CN(C)C(=O)CSC(=S)N1CCCC1 | 3.2µM* | 2 | -30% | -1% | 5% | -29%
Cc1ccccc1NC(=O)NC1CCCCCCC1 | -3% | -3 | -27% | 5% | -9% | -2%
O=C(COC(=O)C1CC1)Nc1ccc2[nH]c(=O)[nH]c2c1 | -3% | 0 | 1% | 9% | 3% | 0%
c1ccc(-c2ccc3ccccc3n2)cc1 | 0% | -8 | 20% | x | 22% | 0%
Cc1ccc(S(=O)(=O)NC2c3cccc4cccc(c34)C2Sc2nc(C)cc(C)n2)cc1 (configuration not stated) | -1% | -2 | 7.1µM* | 2% | 2% | 16%
O=S1(=O)c2ccc(Br)cc2OC(COCc2ccccc2)CN1Cc1ccccc1 (configuration not stated) | 1% | -7 | 10µM* | 12% | 11% | -6%
Cc1ccc(S(=O)(=O)NCC(=O)OCc2cc(=O)oc3cc(C)ccc23)cc1 | -7% | 0 | 11% | -8% | -2% | 7%
CCOC(=O)C1CCCN(C(=O)CSc2ccccc2)C1 (configuration not stated) | 2% | -2 | 5% | u | 6% | -3%
Cc1cccc(Nc2nc3c(S(=O)(=O)c4ccccc4)nnn3c3ccccc23)c1 | -5% | -3 | 12% | -6% | 3% | -12%
CCCNC(=S)Nc1cc2oc3ccccc3c2cc1OC | -5% | 0 | 8.9µM* | 4% | -6% | -15%
CCN(CC)CCNC(=O)CCc1c(C)nc2c(c(C)nn2-c2ccc(C)c(C)c2)c1C | 4% | 0 | 4µM* | -2% | 0% | u
SMILES | ClpP mod | LDHA inh | GLP1R inv ag | p53 reactivator | GLP-1R agonist | HEK293 tox
Cc1cc(C)cc(C(=O)NC2CCCCCCC2)c1 | x | 7 | x | x | x | x
CC(Sc1nnc(CNc2cccc3ccccc23)n1-c1ccccc1)C(=O)N/N=C/c1ccco1 (configuration not stated) | -13% | 0 | -3% | 0% | 0% | 4%
O=C1CC(c2ccccc2)=Nc2ccccc2N1 | 0% | -7 | 6% | 6% | 13% | -7%
Cc1cc(C)cc(OC(C)c2ccnc3nc(/N=C/N(C)C)nn23)c1 (configuration not stated) | 28µM* | -6 | 9% | -1% | -1% | -17%
CCc1ccc(CNC(=O)c2ccc(-c3nc(CS(=O)(=O)c4ccccc4)c(C)o3)cc2)cc1 | u | 2 | -6% | x | x | 2%
N#Cc1ncc(-c2ccc3c(c2)OCCOCCOCCOCCOCCO3)nc1C#N | 32µM* | -4 | 11% | -24% | -1% | -12%
Cc1ccc(C)n1-c1nn(S(=O)(=O)c2ccccc2)c2cccc(F)c12 | x | -9 | u | 0% | 12% | 23%
c1cncc(-c2nc3ccccc3o2)c1 | -24% | -1 | 10% | u | -18% | -1%
Cc1ccccc1N1CCN(C(=O)C2CCCCC2)CC1 | -5% | 2 | u | 21% | 6% | 20%
COc1cc2c(cc1NC(=O)Nc1ccc(C)cc1)oc1ccccc12 | 35µM* | -3 | 1.8µM* | 12% | -3% | -18%
CNC(=O)c1cc2cc(OC)ccc2n1CCN(Cc1ccccc1)Cc1ccccc1 | 22µM* | 2 | -12% | 3% | -12% | 2%
COc1ccc2oc(C(=O)NCc3ccccc3CN3CCCC3)c(C)c2c1 | 5% | -4 | u | -11% | 10% | 14%
COCc1c(C(=O)OCC(=O)N2c3ccccc3CC2C)oc2ccccc12 (configuration not stated) | -13% | 0 | 0% | 5% | 2% | 0%
COc1ccc(CCN(C)C(=O)CCc2nnc(-c3ccccc3)o2)cc1OC | x | -5 | 39% | 10% | u | 0%
Cc1cc(C)n(-c2nc3c(c(=O)[nH]c(=O)n3C)n2CC(O)COc2ccc(Cl)cc2Cl)n1 (configuration not stated) | -17% | 3 | u | 6% | 0% | -10%
O=C(c1cccc2[nH]ccc12)N1CCN(S(=O)(=O)c2cccc3nonc23)CC1 | x | -9 | x | x | x | x
O=C(NCCn1cc(SCc2ccccc2)c2ccccc21)c1c(F)cccc1F | -1% | 3 | 10µM* | 8% | 12% | 3%

From PubChem
